Values joined by “and” are separate entries in the source; they are usually repeats but may differ in a detail not shown here. Identical values can stand only once. Compounds without any hit were thinned out: in the full panel of roughly 83,000, 20% have a hit.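 Activity criterion: percent growth below 10, measured after cells in 96-well plates were exposed to a single compound concentration for 48 hours.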 Active and inactive are the calls of the source.
system: SN12C renal; assay: NCI-60 one-dose screen, 48 h (100 = growth as untreated, 0 = no growth, -100 = all killed); conditions: 10 µM
Experimental: Growth inhibition of the SN12C human tumor cell line is measured as a screen for anti-cancer activity. Cells are grown in 96 well plates and exposed to the test compound for 48 hours. Compounds are tested at a single concentration, which is 10^-5 M for most compounds. The reported endpoint is percent growth (GI% or GIPRCNT), where numbers from 0 - 100% represent growth inhibition, and numbers from -100% - 0 represent cell death. For example, a value of 40 represents 60% growth inhibition. A value of 0 means no net growth occurred over the course of the experiment. A value of -40 indicates 40% of cells at the beginning of the experiment died by the end of the experiment. A value of -100 means all cells are dead at the end of the experiment.
NCI-60 Human Tumor Cell Lines Screen was performed using the standard one-dose NCI protocol, which is described in more detail at https://dtp.cancer.gov/discovery_development/nci-60/default.htm.
Compounds with GIPRCNT values below 10 were considered active. Activity score was based on GIPRCNT using the following formula: […]
Score is 0 for GIPRCNT values of 100 or above, 50 for GIPRCNT values of 0, and 100 for GIPRCNT values of -100.

Compound	growth
CC#C[C@]1(O)CC[C@H]2[C@@H]3CCC4=CC(=O)CCC4=C3[C@@H](c3ccc4c(c3)OCO4)C[C@@]21C	91.2% (inactive)
COc1ccc(Cl)cc1C(=O)NCCc1ccc(S(=O)(=O)NC(=O)NC2CCCCC2)cc1	91.4% (inactive) and 93.8% (inactive)

same assay, conditions: 10 µM unless noted

Compound	growth
c1ccc2cc(C[n+]3ccn(Cc4ccc5ccccc5n4)c3)ccc2c1	2.29% (active) and 11.9% (inactive)
CC1=C[C@H]2c3c(c(O)c(O)c4oc5cc(O)cc(O)c5c(=O)c34)[C@H](c3cc(O)c(O)c4oc5cc(O)cc(O)c5c(=O)c34)[C@H]2C(C)(C)C1	9.13% (active) and -8.98% (active)
O=c1c2ccccc2nc2n1Cc1nc3ccccc3c(=O)n1C2	96.9% (inactive) and 102% (inactive)
Oc1nc(NCCc2ccccc2)sc1/C=C1\C=Nc2ncccc21	33.5% (inactive) and 15.9% (inactive)
CN(C)c1ccc(C(=C2C=CC(=[N+](C)C)C=C2)c2ccccc2Cl)cc1	-42% (active) and -50.3% (active)
Nc1n[nH]c(=S)n1-c1ccc(Cl)cc1	100% (inactive)
COc1ccccc1C(C)=O	118% (inactive) and 108% (inactive)
Cn1c(=O)c2[nH]c(CCCCCCCCc3nc4ccccc4[nH]3)nc2n(C)c1=O	81.2% (inactive) and 68% (inactive)
NC(=O)C1CC2C=CC1C2 (stereo not given)	103% (inactive) and 99.6% (inactive)
O=C(Nc1ccc(Br)cc1)c1cc(Br)ccc1O	6.5% (active) and -10.3% (active)
CC(=O)NC(Cc1ccccc1)C(=O)Oc1ccc2ccccc2c1 (stereo not given)	103% (inactive) and 98.9% (inactive)
CC(=O)C(/C=N/C(N)=O)=C(/C)O	105% (inactive)
CC1=C(/C=C/C(C)=C/C=C/C(C)=C/C=N/NC(=S)NC(=S)N/N=C/C=C(C)/C=C/C=C(C)/C=C/C2=C(C)CCCC2(C)C)C(C)(C)CCC1	-29% (active) and -55.2% (active)
N#CCCOc1ccccc1	99.8% (inactive)
NCCSC(C[N+](=O)[O-])c1ccccc1Cl (stereo not given)	104% (inactive)
CCN1CCN(CCNc2nccc(-c3c(-c4cccc(O)c4)nc4sccn34)n2)S1(=O)=O	75.8% (inactive) and 66.7% (inactive)
O=C1OC(Oc2ccc(Br)cc2)(c2ccccc2)c2ccccc21 (stereo not given)	87.8% (inactive) and 98.2% (inactive)
CN1CCN(CCC=C2c3ccccc3Sc3ccc(S(=O)(=O)N(C)C)cc32)CC1	56.9% (inactive) and 76.4% (inactive)

Compound	growth
COc1ccc(Cn2c(NCCN=C(N)N)nc(=O)n(Cc3ccc(F)cc3)c2=O)cc1	91.4% (inactive) and 68.8% (inactive)
Nc1nc(SC/C=C/CCl)c2[nH]cnc2n1	108% (inactive) and 111% (inactive)
OCCN1CCN(CCO)CC1	98.1% (inactive) and 89.2% (inactive) and 112% (inactive)
COc1cc(NS(C)(=O)=O)ccc1Nc1c2ccccc2nc2c(C)cccc12	-8.74% (active) and 6.11% (active)
COc1cc2c(Nc3ccc(Cl)c(Cl)c3F)ncnc2cc1OCC1C[C@@H]2CN(C)C[C@@H]2C1 (stereo not given in full)	-76.7% (active) and 18.4% (inactive)
Cc1cc(-c2ccc(NS(=O)(=O)c3ccccc3)c(C)c2)ccc1NS(=O)(=O)c1ccccc1	94.7% (inactive) and 98.4% (inactive)
CC(C(=O)O)n1cc(C#N)c(=O)[nH]c1=O (stereo not given)	98.6% (inactive) and 96.1% (inactive)
COc1ccc(-c2cn[nH]c2-c2cc(OC)c(OC)c(OC)c2)cc1N	36.3% (inactive) and 28.5% (inactive)
CC(C)CNC(=O)c1ccccc1C(=O)NC1(C(=O)NCC(C)C)CCCC1	99.8% (inactive) and 107% (inactive)
O=C(O)C1(C(=O)O)CCC1.[NH2-].[NH2-].[Pt+2]	102% (inactive) and 103% (inactive)
CCC(O)c1ccccc1 (stereo not given)	98.1% (inactive) and 96.2% (inactive)
CCN(CC)CCCC(C)N(Cc1ccccc1)CC(O)c1ccc(Cl)cc1 (stereo not given)	100% (inactive) and 104% (inactive)
CC1CCCc2sc3nc(NNC(=O)c4cnccn4)n(-c4ccccc4)c(=O)c3c21 (stereo not given)	20% (inactive) and 16.7% (inactive)
Cc1n[nH]c(=O)n(/N=C\c2c[nH]c3ccccc23)c1=O	99.8% (inactive)
CCN(CC)CCOc1ccc(/C=N/Nc2nc3c([nH]2)c(=O)n(C)c(=O)n3C)cc1	98.9% (inactive) and 96.5% (inactive)
CC1(C)[C@@H](OC(=O)CCC(=O)O)CC[C@]2(C)[C@H]3C(=O)C=C4[C@@H]5C[C@@](C)(C(=O)O)CC[C@]5(C)CC[C@@]4(C)[C@]3(C)CC[C@@H]12	102% (inactive) and -19.1% (active)
c1ccc(NCc2ccc3c(c2)OCO3)cc1	105% (inactive) and 100% (inactive)
Oc1c(CN2CCCCC2)ccc2cccnc12	58.2% (inactive) and 59.2% (inactive)

same assay, conditions: 100 µM

Compound	growth
CC#C[C@]1(O)CC[C@H]2[C@@H]3CCC4=CC(=O)CCC4=C3[C@@H](c3ccc4c(c3)OCO4)C[C@@]21C	-16.1% (active)
COc1ccc(Cl)cc1C(=O)NCCc1ccc(S(=O)(=O)NC(=O)NC2CCCCC2)cc1	71.4% (inactive)

Reference: PubChem BioAssay (NCI)
